Results taken from PubChem BioAssay.
Activity calls are given as the source filed them. Unless noted, no rule for the calls is given here.

Assays:
[1] = anti-His antibody binders, primary screen, artefact control for SMM control protein annotation, biochemical, small-molecule microarray, 635 nm fluorescence (AID 1128); settings: anti-His Alexa647 antibody binding, higher = more signal;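 also: score merges feature fluorescence with signal-to-noise for each printed compound spot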
[2] = system: Human papillomavirus type 1a E7 protein (residues 1-88); assay: HPV1a E7 small-molecule binders, primary screen, biochemical, small-molecule microarray, residues 1-88, 635 nm (AID 1129); settings: small-molecule microarray binding, fluorescence 635 nm; higher = more signal
[3] = target: Focal adhesion kinase 1 (Homo sapiens) (UniProt Q05397); assay: small-molecule microarray binders of FAK, primary screen, biochemical, 635/667 nm fluorescence, BSA, DTT (AID 1130); settings: PTK2 binding, 635 nm fluorescence, higher = more signal;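 also: composite of spot emission at 667 nm and signal to noise over triplicate slides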
Focal adhesion kinase 1 (Homo sapiens), sequence (Q05397 whole entry, looked up): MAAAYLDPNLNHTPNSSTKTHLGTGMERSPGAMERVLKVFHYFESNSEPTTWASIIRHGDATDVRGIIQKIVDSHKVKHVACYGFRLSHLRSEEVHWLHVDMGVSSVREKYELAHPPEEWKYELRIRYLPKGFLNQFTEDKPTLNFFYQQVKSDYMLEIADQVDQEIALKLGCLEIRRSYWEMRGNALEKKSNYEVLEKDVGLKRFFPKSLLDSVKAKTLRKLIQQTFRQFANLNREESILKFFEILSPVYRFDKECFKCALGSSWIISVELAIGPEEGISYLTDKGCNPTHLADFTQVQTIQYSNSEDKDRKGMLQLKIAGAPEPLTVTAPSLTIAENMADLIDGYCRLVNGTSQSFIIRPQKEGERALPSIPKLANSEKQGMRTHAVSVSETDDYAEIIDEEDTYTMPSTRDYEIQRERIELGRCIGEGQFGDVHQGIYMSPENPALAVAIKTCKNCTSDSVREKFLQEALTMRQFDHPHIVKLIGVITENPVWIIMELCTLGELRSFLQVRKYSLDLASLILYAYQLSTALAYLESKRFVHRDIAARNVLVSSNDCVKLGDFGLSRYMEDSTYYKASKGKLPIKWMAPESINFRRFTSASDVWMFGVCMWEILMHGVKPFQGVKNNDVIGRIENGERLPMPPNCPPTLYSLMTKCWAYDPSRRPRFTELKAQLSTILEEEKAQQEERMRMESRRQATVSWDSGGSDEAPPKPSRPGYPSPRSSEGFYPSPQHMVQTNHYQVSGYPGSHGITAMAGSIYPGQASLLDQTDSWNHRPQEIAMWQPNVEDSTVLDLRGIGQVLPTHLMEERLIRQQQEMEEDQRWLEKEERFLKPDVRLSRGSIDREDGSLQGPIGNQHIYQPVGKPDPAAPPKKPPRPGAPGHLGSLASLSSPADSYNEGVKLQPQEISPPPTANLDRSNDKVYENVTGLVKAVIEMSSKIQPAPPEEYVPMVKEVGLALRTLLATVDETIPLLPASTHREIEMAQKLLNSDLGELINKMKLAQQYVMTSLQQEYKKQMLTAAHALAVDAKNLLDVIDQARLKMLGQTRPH

[4] = system: Fibrinogen (Alexa647-labelled); assay: fibrinogen binders on compound microarrays, profiling panel, artefact control for SMM control-protein annotation, biochemical, small-molecule microarray, 635/667 nm fluorescence (AID 1131); settings: fibrinogen-A647 binding fluorescence, higher = more signal;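 also: z-score merges 667 nm fluorescence with per-spot signal-to-noise over triplicate slides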
[5] = target: Follistatin (Homo sapiens) (UniProt P19883); assay: follistatin binders on small-molecule microarrays, primary screen, biochemical, small-molecule microarray, 635/667 nm fluorescence (AID 1132); settings: FST binding, 635 nm fluorescence, higher = more signal
Follistatin (Homo sapiens), sequence (P19883 whole entry, looked up): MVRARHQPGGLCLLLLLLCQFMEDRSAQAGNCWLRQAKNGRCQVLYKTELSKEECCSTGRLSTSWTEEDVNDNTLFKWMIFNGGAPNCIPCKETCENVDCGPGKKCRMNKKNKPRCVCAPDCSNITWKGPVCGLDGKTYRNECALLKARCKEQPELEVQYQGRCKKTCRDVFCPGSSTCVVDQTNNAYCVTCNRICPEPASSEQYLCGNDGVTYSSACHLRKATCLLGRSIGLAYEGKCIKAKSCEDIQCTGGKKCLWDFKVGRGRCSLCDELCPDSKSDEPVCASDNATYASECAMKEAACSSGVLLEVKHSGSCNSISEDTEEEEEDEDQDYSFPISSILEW

[6] = target: Fibroblast growth factor 2 (Homo sapiens) (UniProt P09038); assay: FGF2 binders on small-molecule microarrays, primary screen, biochemical, small-molecule microarray, 635/667 nm fluorescence (AID 1133); settings: small-molecule microarray binding, FGF2, fluorescence 635/667; higher = more signal
Fibroblast growth factor 2 (Homo sapiens), sequence (P09038 whole entry, looked up): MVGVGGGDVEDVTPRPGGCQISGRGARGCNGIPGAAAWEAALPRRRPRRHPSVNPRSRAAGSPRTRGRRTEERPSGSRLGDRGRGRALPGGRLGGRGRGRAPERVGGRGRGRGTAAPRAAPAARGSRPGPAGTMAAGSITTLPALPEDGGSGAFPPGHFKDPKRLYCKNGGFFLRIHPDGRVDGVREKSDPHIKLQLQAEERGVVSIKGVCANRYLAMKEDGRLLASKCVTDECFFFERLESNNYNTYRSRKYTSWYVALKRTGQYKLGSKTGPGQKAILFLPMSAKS

[7] = mitochondrial membrane potential change in A549 cells, profiling panel, cell-based, JC-1 fluorescence, basal, 24 h, 100 nL (AID 1138); settings: higher = more signal;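 also: A549 lung adenocarcinoma cells under basal conditions with no added stimulus; test concentration not given here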
Lefty1 = Lefty1 binders on small-molecule microarrays, primary screen, biochemical, small-molecule microarray, 635/667 nm fluorescence (AID 1139); settings: small-molecule microarray binding, fluorescence 635/667; higher = more signal
[8] = system: wheat germ agglutinin (Triticum aestivum), Alexa647-labelled; assay: wheat germ agglutinin binders on compound microarrays, profiling panel, artefact control for SMM control-protein annotation, biochemical, small-molecule microarray, 635/667 nm fluorescence (AID 1140); settings: WGA-A647 binding, 635 nm fluorescence, higher = more signal;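 also: score merges 667 nm feature emission with signal to noise over triplicate slides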
[9] = target: Luciferin 4-monooxygenase (Photinus pyralis) (UniProt P08659); assay: firefly luciferase enzyme inhibitors, primary screen, biochemical, luminescence, purified enzyme, 2006 set (AID 1141); settings: SteadyGlo luminescence, 30 min, higher = more signal, called active from +8 up or from −8 down;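 also: cell-free assay with purified firefly luciferase at 100 ng per well in PBS; test concentration not given here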
Luciferin 4-monooxygenase (Photinus pyralis), sequence (P08659 whole entry, looked up): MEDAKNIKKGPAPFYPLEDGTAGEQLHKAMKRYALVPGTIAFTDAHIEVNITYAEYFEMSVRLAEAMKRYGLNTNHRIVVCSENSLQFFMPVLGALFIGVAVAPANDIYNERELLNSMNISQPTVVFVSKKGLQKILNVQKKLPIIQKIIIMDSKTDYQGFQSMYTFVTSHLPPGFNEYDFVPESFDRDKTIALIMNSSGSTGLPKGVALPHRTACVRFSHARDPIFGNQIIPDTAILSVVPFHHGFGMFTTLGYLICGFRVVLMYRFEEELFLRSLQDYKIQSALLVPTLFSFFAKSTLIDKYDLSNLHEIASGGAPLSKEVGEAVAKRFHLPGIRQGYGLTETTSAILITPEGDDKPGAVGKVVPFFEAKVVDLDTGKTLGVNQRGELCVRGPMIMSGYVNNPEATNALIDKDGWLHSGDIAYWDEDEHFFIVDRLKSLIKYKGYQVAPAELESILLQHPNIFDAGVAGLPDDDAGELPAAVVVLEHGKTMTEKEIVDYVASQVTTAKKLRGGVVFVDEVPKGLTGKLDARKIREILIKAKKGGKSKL

[10] = system: Wnt5a (protein binding on small-molecule microarray); assay: Wnt5a binders on small-molecule microarray, primary screen, biophysical, 635/667 nm fluorescence (AID 1142); settings: 635 nm fluorescence, higher = more signal;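 also: fluorescence read at 667 nm with signal to noise per printed feature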
[11] = cell viability in Huh7 cells, primary screen, cytotoxicity control for HCV replication inhibitor project, CellTiter-Glo luminescence, basal, 48 h (AID 1143); settings: Huh7 HCV replicon, higher = more signal, called active from +8 up or from −8 down;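 also: Huh7 hepatoma cells carrying a hepatitis C replication reporter with no stimulus; test concentration not given here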
[12] = P. aeruginosa biofilm formation inhibitors, primary screen, PAO1 strain, BacTiter-Glo luminescence, LB-PBS (AID 1144); settings: 12 h, higher = more signal
[13] = CREB reporter modulators without forskolin, primary screen, cell-based, PC12, CRE-LacZ reporter, unstimulated (AID 1145); settings: no forskolin, luminescence, 4.5 h, higher = more signal, called active from +8 up or from −8 down
[14] = CREB reporter modulators under forskolin, primary screen, cell-based, PC12, CRE-LacZ reporter, forskolin-stimulated (AID 1146); settings: luminescence, 4.5 h, higher = more signal, called active from +8 up or from −8 down;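 also: PC12 cells with 6xCRE LacZ reporter stimulated by forskolin 10 µM; beta-galactosidase reporter signal reflecting CREB driven transcription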
[15] = target: Streptavidin (Streptomyces avidinii) (UniProt P22629); assay: streptavidin binders on small-molecule microarray, primary screen, artefact control for SMM compound annotation, biophysical, 635/667 nm fluorescence (AID 1147); settings: streptavidin binding, higher = more signal;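 also: signal reflects streptavidin binding to arrayed compounds as a control protein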
Streptavidin (Streptomyces avidinii), sequence (P22629 whole entry, looked up): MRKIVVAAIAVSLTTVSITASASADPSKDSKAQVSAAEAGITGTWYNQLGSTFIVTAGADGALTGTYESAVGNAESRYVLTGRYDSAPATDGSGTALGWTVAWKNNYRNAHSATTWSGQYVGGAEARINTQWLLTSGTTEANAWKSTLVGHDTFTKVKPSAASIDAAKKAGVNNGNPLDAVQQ

[16] = small-molecule binders of probe aInhba, primary screen, biochemical, small-molecule microarray, 635/667 nm fluorescence (AID 1148); settings: higher = more signal;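 also: score merges 667nm spot fluorescence with signal-to-noise for antibody binding to printed compounds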
Torsin-1A (Homo sapiens) [17] = target: Torsin-1A (Homo sapiens) (UniProt O14656); assay: torsin A binders from cell lysate, primary screen, small-molecule microarray, wild-type, 635/667 nm (AID 1149); settings: COS7 hTOR1A-WT lysate, 635 nm fluorescence, higher = more signal
Torsin-1A (Homo sapiens), sequence (O14656 whole entry, looked up): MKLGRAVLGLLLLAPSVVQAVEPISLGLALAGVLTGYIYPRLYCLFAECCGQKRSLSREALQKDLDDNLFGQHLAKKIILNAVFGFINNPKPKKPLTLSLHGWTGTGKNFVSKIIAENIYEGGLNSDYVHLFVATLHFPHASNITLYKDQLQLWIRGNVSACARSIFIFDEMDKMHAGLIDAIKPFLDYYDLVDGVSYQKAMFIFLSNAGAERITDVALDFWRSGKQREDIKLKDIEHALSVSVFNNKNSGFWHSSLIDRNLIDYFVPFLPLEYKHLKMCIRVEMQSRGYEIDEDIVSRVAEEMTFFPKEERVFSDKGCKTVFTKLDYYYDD

Torsin-1A (Homo sapiens) [18] = target: Torsin-1A (Homo sapiens) (UniProt O14656); assay: small-molecule binders of mutant TOR1A in lysate, primary screen, cell lysate, small-molecule microarray, COS7 lysate, 635/667 nm fluorescence (AID 1150); settings: COS7 hTOR1A mutant lysate, 635 nm fluorescence, higher = more signal;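 also: score pools 667 nm emission and signal to noise measuring lysate protein binding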
[19] = system: Sonic hedgehog protein (Shh); assay: small-molecule binders of Shh protein, primary screen, biochemical, small-molecule microarray, 635/667 nm fluorescence (AID 1151); settings: small-molecule microarray binding, 635 nm fluorescence; higher = more signal;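 also: Shh protein binding to compounds spotted on small-molecule microarray slides; score combines spot fluorescence intensity with signal-to-noise across triplicate slides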

| SMILES | composite z-score [1] | composite z-score [2] | composite z-score [3] | composite z-score [4] | composite z-score [5] | composite z-score [6] | z-score [7] | composite z-score (Lefty1) | composite z-score [8] | z-score [9] | composite z-score [10] | z-score [11] | z-score [12] | z-score [13] | z-score [14] | composite z-score [15] | composite z-score [16] | composite z-score (Torsin-1A (Homo sapiens) [17]) | composite z-score (Torsin-1A (Homo sapiens) [18]) | composite z-score [19] |
| --- | --- | --- | --- | --- | --- | --- | --- | --- | --- | --- | --- | --- | --- | --- | --- | --- | --- | --- | --- | --- |
| O=C1[C@@H]2[C@@H](CC(COc3ccccc3)=C3[C@@H](CCc4ccccc4)OB(O)C[C@@H]32)C(=O)N1Cc1ccccc1 | -0.147 | 0.871 | 0.034 | 0.0907 | 0.445 | 0.161 | 1.83 | 0.212 | 0.344 | -1.06 (inactive) | -0.0294 | -1.91 (inactive) | 0.132 (inactive) | 1.94 (inactive) | -1.12 (inactive) | 0.376 | -0.0161 | 0.0258 | 0.256 | 0.919 |
| O=C1O[C@H](c2ccccc2)[C@H](c2ccccc2)N2[C@H]1[C@@H](C(=O)N1CCCCCCC1)[C@]1(C(=O)Nc3ccc(C#CC4(O)CCCCCC4)cc31)[C@H]2c1ccccc1OCCO | 2.25 | 1.35 | 3.94 | 0.713 | 1.62 | 0.121 | 0.589 | 1.92 | 1.71 | 1.03 (inactive) | 2.32 | -3.52 (inactive) | -0.41 (inactive) | 0.335 (inactive) | -0.0926 (inactive) | 4.02 | 1.97 | 3.75 | 3.55 | 2.09 |
| COC(=O)[C@@]1(Cc2ccccc2)[C@H]2c3cc(C(=O)N4CCCC4)n(CCSCCO)c3C[C@H]2CN1C(=O)c1ccccc1 | 2.38 | 1.21 | 0.776 | 0.975 | 0.337 | 0.101 | 0.451 | 0.0341 | 0.844 | 0.103 (inactive) | 0.554 | -1.17 (inactive) | 0.019 (inactive) | 0.387 (inactive) | 2.14 (inactive) | 1.15 | 0.545 | 0.424 | 0.989 | 0.0779 |
| COCC(=C=CC[C@@H](O)c1ccc(OCCO)cc1)CCO | 0.656 | 0.529 | 0.17 | -0.97 | 1.08 | 0.517 | 0.721 | 0.993 | 1.27 | -0.776 (inactive) | 0.0576 | -0.258 (inactive) | -0.934 (inactive) | 0.0986 (inactive) | -0.482 (inactive) | -0.471 | -0.0762 | 0.995 | 0.966 | 1.59 |
| O=C(CS)NCCCCCNC(=O)[C@@H]1C[C@@H]2C(=O)N[C@@H](Cc3ccccc3)C(=O)N2[C@@H]1c1cccc(OCCO)c1 | 0.768 | 1.24 | 0.334 | 0.284 | 1.39 | 1.6 | 0.296 | 0.4 | 0.288 | -1.97 (inactive) | 0.409 | -0.497 (inactive) | -0.042 (inactive) | 0.7 (inactive) | 0.432 (inactive) | -0.0307 | -0.787 | 0.7 | 1.31 | 1.49 |
| C=C(/C(=C/C[C@@H](OC(C)=O)c1ccc(OCCO)cc1)c1cc(C(=O)OC)ccc1OC)C(C)C | 1.81 | 0.999 | 0.211 | 0.665 | 0.776 | 1.11 | 0.471 | 1.36 | 0.85 | -0.6 (inactive) | -0.0426 | -2.02 (inactive) | 1.03 (inactive) | 3.85 (inactive) | -0.27 (inactive) | -0.124 | 0.167 | 0.856 | 0.693 | 1.41 |
| Cc1ccc(S[C@]2(C(=O)NCC(C)C)CC(=O)N(C3Cc4ccccc4C3)[C@@H]2c2ccc(CO)cc2I)cc1 | -0.258 | 0.27 | -0.199 | -1.13 | -0.615 | -1.02 | -0.244 | -1.38 | -0.463 | -0.063 (inactive) | -0.305 | -0.552 (inactive) | 0.491 (inactive) | 0.389 (inactive) | 1.42 (inactive) | -1.21 | -0.182 | -0.284 | -0.183 | -0.51 |
| CCOC(=O)C1=CCC(c2ccccc2)N(S(=O)(=O)c2ccc([N+](=O)[O-])cc2)C1 (stereo not given) | 0.927 | 1.12 | 0.2 | -0.773 | 0.0227 | -0.169 | 0.0562 | -0.111 | 0.599 | 0.864 (inactive) | -0.206 | -3.61 (inactive) | 0.697 (inactive) | 1.23 (inactive) | -0.536 (inactive) | 0.108 | -0.128 | 0.331 | 0.458 | 0.188 |
| [N-]=[N+]=NCc1ccccc1[C@@H]1OC(c2ccc(OCCCO)cc2)=N[C@]1(Cc1ccccc1)C(=O)NCCN1CCOCC1 | 1.16 | 1.18 | 0.533 | 0.514 | 1.31 | 0.41 | 2.27 | -0.0059 | 0.721 | -1.94 (inactive) | 0.629 | -2.31 (inactive) | 0.0636 (inactive) | 2.76 (inactive) | -0.808 (inactive) | 0.686 | 0.386 | 0.0739 | 0.818 | 0.0392 |
| CC(C)(C)OC(=O)CC[C@]12N=C(c3ccc(OCCCO)cc3)O[C@H]1c1ccccc1N(Cc1ccccc1)C2=O | 1.6 | 1.13 | 0.56 | 0.758 | 1.35 | 1.4 | 3.04 | 0.457 | 0.477 | -2.2 (inactive) | 0.154 | -3.76 (inactive) | 1.18 (inactive) | 0.951 (inactive) | -0.746 (inactive) | -0.12 | 0.225 | 0.553 | 1.63 | 1.12 |
